Reference: PubChem BioAssay (NCI)
Compounds without any hit were thinned out: in the full panel of roughly 79,000, 15% have a hit. Calls of active or inactive are those of the source. No stated cut-off is given here; in the data, active means growth inhibition above about 70%; inactive means the rest.

Columns and labels:
[1] = NCI Yeast Anticancer Drug Screen. Data for the rad50 strain (AID 155);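 further: 0% = growth of vehicle-only cultures of the same strain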; conditions: S. cerevisiae rad50 strain growth inhibition; at 50.0 µM; active compounds read high
Summary of the method: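 Inhibition values express reduced yeast growth in compound-treated cultures relative to vehicle-treated controls.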

[2] = NCI Yeast Anticancer Drug Screen. Data for the mec2-1 strain (AID 157); conditions: S. cerevisiae mec2-1 strain, at 50.0 µM, active compounds read high
Summary of the method: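 Using mec2-1 yeast: add compound, measure growth, express inhibition versus vehicle-treated cultures.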

[3] = NCI Yeast Anticancer Drug Screen. Data for the sgs1 mgt1 strain (AID 161);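 further: 0% = growth of cultures given vehicle only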; conditions: S. cerevisiae sgs1 mgt1 strain, at 50.0 µM, active compounds read high
Summary of the method: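 Growth of a repair-deficient yeast mutant was monitored after compound treatment and expressed as inhibition relative to vehicle-treated cultures.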

[4] = NCI Yeast Anticancer Drug Screen. Data for the cln2 rad14 strain (AID 165);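 further: 0% = growth equal to vehicle treated cultures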; conditions: S. cerevisiae cln2 rad14 strain, at 50.0 µM, active compounds read high
Summary of the method: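 Yeast strain cln2 rad14, bearing defects in cell cycle control and DNA repair, serves as the test system; values reflect growth inhibition compared with vehicle.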

[5] = NCI Yeast Anticancer Drug Screen. Data for the bub3 strain (AID 167); conditions: S. cerevisiae bub3 mutant strain, at 50.0 µM, active compounds read high
Summary of the method: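 Steps: expose the mutant yeast strain to compound; grow alongside vehicle-treated cultures; measure growth; express inhibition against the vehicle cultures.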

[6] = NCI Yeast Anticancer Drug Screen. Data for the mlh1 rad18 strain (AID 175); conditions: S. cerevisiae mlh1 rad18 strain growth inhibition; at 50.0 µM; active compounds read high
Summary of the method: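 Steps: expose repair-defective yeast to compound; measure growth; express inhibition against vehicle-treated controls.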

Measured: growth inhibition

CCCCOC(=O)C(=O)OCCCC
inactive: [1] 13.7% | [2] -2.9% | [3] 3.75% | [4] 14.8% | [5] 21.1% | [6] 17.2%

CCC(C)(C)c1ccc([N+](=O)[O-])cc1
inactive: [1] 18.3% | [2] 8.8% | [3] 27.4% | [4] 15.7% | [5] -0.65% | [6] 2.35%

O=C(c1ccccc1)C(N=Nc1ccccc1)(c1ccccc1)c1ccccc1
inactive: [1] 4.15% | [2] -6% | [3] -1.8% | [4] -7.05% | [5] -0.85% | [6] 21.6%

C/C=C/C(=O)Nc1cc(Cl)ccc1C
inactive: [1] -1.25% | [2] -8.1% | [3] -4.95% | [4] -52.1% | [5] 9.4% | [6] 5.55%

O=C1NC(=O)C(=Cc2cc3c(cc2Br)OCO3)C(=O)N1
inactive: [1] 32% | [2] 30.9% | [3] 40.7% | [4] 7% | [5] 41.9% | [6] 25.9%

S=C(S)NCCCn1ccnc1
inactive: [1] -11.8% | [2] 23.8% | [3] -14.8% | [4] -15.9% | [5] -30.7% | [6] -0.8%

COC(=O)/C=C/c1ccc2c(c1)CCCC2
inactive: [1] 18.1% | [2] 15.1% | [3] 10.6% | [4] -8.7% | [5] 22.2% | [6] 24.4%

Cc1c([O-])[n+]2cccc3ccn(c1=O)c32
inactive: [1] -28.7% | [2] -13.6% | [3] -16.7% | [4] -11.1% | [5] -2.4% | [6] 12.1%

CC1=C(C(=O)NC(C)(C)C)CC(C(=O)NC(C)(C)C)C(C)N1 (centres undefined)
inactive: [1] -21.4% | [2] -25.8% | [3] -17.6% | [4] 2.45% | [5] -3.2% | [6] -18.2%

COC(=O)C1=C(C(=O)OC)SC(=CC#CC=C2SC(C(=O)OC)=C(C(=O)OC)S2)S1
inactive: [1] 9.5% | [2] -3.35% | [3] 9.45% | [4] -59.7% | [5] -12.8% | [6] 1.6%

Cc1ccccc1C(c1ccccc1C)c1ccccc1C
inactive: [1] -10.8% | [2] 1% | [3] -10.8% | [4] -15.6% | [5] 1.25% | [6] -19.6%

O=C(O)C1(Br)CC1(c1ccccc1)c1ccccc1 (centres undefined)
inactive: [1] 28.2% | [2] 5.25% | [3] 3.65% | [4] -14.1% | [5] -0.7% | [6] 26.1%

NC(N)=Nc1nc2ccc(Cl)cc2[nH]1
inactive: [1] 29.2% | [2] 1% | [3] 22.8% | [4] -4.3% | [5] -11.9% | [6] 11%

Cc1ccccc1N(CCC#N)C1=NN(C(=O)CC(=O)Nc2ccc(Cl)cc2)C(c2ccccc2)C1 (centres undefined)
inactive: [1] 6.35% | [2] -9.05% | [3] -0.2% | [4] 15% | [5] -16.1% | [6] -5.35%

CCN(CC)CCOC(=O)C1c2ccccc2Oc2ccccc21
inactive: [1] 25.2% | [2] -31.5% | [3] 9.1% | [4] 13.9% | [5] 21.4% | [6] 15.3%

COC(=O)c1ccccc1N=Cc1cc(Cl)ccc1O
inactive: [1] 21.5% | [2] 23.1% | [3] 35.9% | [4] 6.1% | [5] 19.6%
active: [6] 88.2%

CC(C)NCc1ccccc1Sc1ccccc1CNC(C)C
inactive: [1] 22.1% | [2] 5.45% | [3] 12.1% | [4] 12.8% | [5] 11.4% | [6] 16.2%

O=C(O)CCCc1ccccc1[N+](=O)[O-]
inactive: [1] -16.7% | [2] -41.8% | [3] -6.4% | [4] -2.35% | [5] -18.9% | [6] -19.8%

O=C1NC(=O)C2(CCCCCC2)N1
inactive: [1] -23.9% | [2] -23.9% | [3] 10.1% | [4] -0.65% | [5] -4.1% | [6] -26.7%
